Results as given in PubChem BioAssay (NCATS).
Results filed as inconclusive are left out. A call without a number means that no potency is given here. Calls of active or inactive are those of the source. Calls come from the whole dose curve.

Experiment: qHTS assay for small molecule disruptors of the mitochondrial membrane potential - 5 hr assay (AID 651755); note: nearly all actives have a fitted effect of over 40% in size
Conditions: JC-1-type ratio dye; series mostly up to 92.2 µM
Excerpt: National Center for Advancing Translational Sciences [NCATS]
NIH Chemical Genomics Center [NCGC]
National Institutes of Environmental Health Sciences [NIEHS]
National Toxicology Program [NTP]
Mitochondrial membrane potential (MMP), one of the parameters for mitochondrial function, is generated by mitochondrial electron transport chain that creates an electrochemical gradient by a series of redox reactions. This gradient drives the synthesis of ATP, a crucial molecule for various cellular processes. Measuring MMP in living cells is commonly used to assess the effect of chemicals on mitochondrial function. […] The dye accumulates in the mitochondria of healthy cells as aggregates, with red fluorescence. The mitochondrial potential collapses and the dye can no longer accumulate in the mitochondria and remains in the cytoplasm in monomers, with green fluorescence.
2,000 HepG2 cells in 5 uL/well were dispensed into black, clear-bottom 1536-well plates using a Multidrop Combi (Thermo Scientific) dispenser. The assay plates were incubated overnight at 37C to allow cells to attach to the wells, followed by the transfer of 23 nL compound or DMSO vehicle by a pin tool (Kalypsys). The plates were incubated for 5 hr at 37C and 5% CO2, followed by the addition of 5 uL of 2X Mito-MPS dye (BD Biosciences) into each well using Flying Reagent Dispenser (Aurora Discovery) and then following 30 min incubation at 37C. Fluorescence intensity (490nm excitation and 535nm emission for monomers; and 540nm excitation and 590nm emissions for aggregates) was measured using an Envision plate reader.
Potency is the fitted concentration of half-maximal effect.

SMILES | Potency
CCCCCCC=O | inactive
CCCCCCO | inactive
C=CC(=O)NC(C)C | inactive
CCOCC(=O)O | inactive
CC(C)=CCl | inactive
O=[N+]([O-])c1ccc(Cl)cc1Cl | inactive
C=CCn1c(=O)n(CC=C)c(=O)n(CC=C)c1=O | inactive
CC1=C(/C=C/C(C)=C/C=C/C(C)=C\C=O)C(C)(C)CCC1 | inactive
CCCCC(=O)N(C)C | inactive
Cc1ccc(CO)cc1 | inactive
CC(CCl)OC(C)CCl (stereo not given) | inactive
ON=C1CCCCC1 | inactive
CCCCC(CC)COCC1CO1 (stereo not given) | inactive
Nc1nc2ccccc2[nH]1 | inactive
CC(C)(C)OC=O | inactive
C1CCC2OC2C1 (stereo not given) | inactive
C=Cc1ccccn1 | inactive
COc1cccc(N)c1 | inactive
O=C(O)c1cccc([N+](=O)[O-])c1 | inactive
Cc1ccc(Cl)cc1 | inactive

SMILES | Potency
CCCCN(CCO)CCCC | inactive
CC(O)CC(C)O (stereo not given) | inactive
Cc1cc(C2(c3cc(C)c(O)cc3C)OS(=O)(=O)c3ccccc32)c(C)cc1O | inactive
CC(=O)OC(C)=O | inactive
Oc1c(Cl)ccc(Cl)c1Cl | inactive
c1ccc(Oc2ccccc2)cc1 | inactive
COC(=O)CC#N | inactive
CC1CCC2CC1C2(C)C (stereo not given) | inactive
Cc1cc(C)c(N)cc1C | inactive
CCCOCC(C)O (stereo not given) | inactive
Cc1ccccc1C=O | inactive
Cc1ccc2c(c1[N+](=O)[O-])C(=O)c1ccccc1C2=O | 1.33 µM (active)
C=Cc1ccc(C=C)cc1 | inactive
COC(=O)CCC(=O)OC | inactive
Nc1ccccc1S(=O)(=O)O | inactive
Cc1ccccc1C(N)=O | inactive
CC(C)(O)CCC(C)(C)O | inactive
CC(C)(O)C(=O)O | inactive
Cc1ccco1 | inactive
CN(C)c1cccc(O)c1 | inactive
